Results reported in ChEMBL document CHEMBL4296182, “CO-ADD screening of NIH NCI Diversity Set V”.
For part of these data: Potency and affinity values are given separately.

Tests used:
[1] = tested on: Staphylococcus aureus; experiment: Antibacterial activity against Staphylococcus aureus MRSA ATCC 43300 (CO-ADD:GP_020); MIC in CAMBH media using NBS plates, by Resazurin F(560/590); type: functional; details: Concentration 20 uM, ASSAY_TEST Inhibition of Bacterial Growth, detection method Resazurin, Fluorescence (ex560/em590), MEDIA CAMHB, plate type 384well, CORNING #3640, time 18 hr
[2] = tested on: Acinetobacter baumannii; experiment: Antibacterial activity against Acinetobacter baumannii ATCC 19606 (CO-ADD:GN_034); MIC in CAMBH media using NBS plates, by Resazurin F(560/590); type: functional; details: Concentration 20 uM, ASSAY_TEST Inhibition of Bacterial Growth, detection method Resazurin, Fluorescence (ex560/em590), MEDIA CAMHB, plate type 384well, CORNING #3640, time 18 hr
[3] = tested on: Escherichia coli; experiment: Antibacterial activity against Escherichia coli ATCC 25922 (CO-ADD:GN_001); MIC in CAMBH media using NBS plates, by Resazurin F(560/590); type: functional; details: Concentration 20 uM, ASSAY_TEST Inhibition of Bacterial Growth, detection method Resazurin, Fluorescence (ex560/em590), MEDIA CAMHB, plate type 384well, CORNING #3640, time 18 hr
[4] = tested on: Klebsiella pneumoniae; details: Concentration 20 uM; ASSAY_TEST Inhibition of Bacterial Growth; detection method Absorption (OD600); MEDIA CAMHB; plate type 384well; NBS; CORNING #3640; time 18 hr
[5] = tested on: Candida albicans; details: 20 µM
[6] = tested on: Cryptococcus neoformans; details: Concentration 20 uM; ASSAY_TEST Inhibition of Fungal Growth; detection method Resazurin; Absorption (OD600-OD570); plate type 384well; NBS; CORNING #3640

| Structure (SMILES) | Inhibition [1] | Inhibition [2] | Inhibition [3] | Inhibition [4] | Inhibition [5] | Inhibition [6] |
| --- | --- | --- | --- | --- | --- | --- |
| c1ccc(-c2cc3ccccc3[nH]2)cc1 [2-PHENYL-1H-INDOLE] | 0.91% | -19.68% | 16.97% | 15.65% | 3.85% | -3.77% |
| Clc1ccccc1/C=C/c1ccnc2ccccc12 | 12.2% | 3.17% | 1.57% | 12.59% | 30.4% | -3.47% |
| O=C(O)/C=C\c1cc2c(cc1[N+](=O)[O-])OCO2 | 16.17% | -13.7% | 7.39% | 10.81% | 3.76% | -6.94% |
| NS(=O)(=O)c1ccc(NC(=S)NC(=O)c2ccco2)cc1 | 17.92% | 4.84% | 10.07% | 4.06% | 1.47% | -12.16% |
| CCCCn1ccnc1C | -0.22% | -5.26% | 4.7% | 8.98% | 0.01% | -3.23% |
| Cc1nnc(Cc2ccccc2)c2[nH]nc(C)c12 | 16.17% | 11.32% | 1.75% | 14.15% | 5.79% | -4.44% |
| CNc1nc(SC)n(C)c(=O)c1N=O | 10.57% | -4.07% | 13.38% | 9.07% | -3.41% | -15.4% |
| Nc1nc(N)c(/C=N/c2ccc(Br)cc2)c(Nc2ccc(Br)cc2)n1 | -2.53% | -11.54% | 5.75% | -1.66% | -1.08% | 1.82% |
| NS(=O)(=O)c1ccc(Nc2ccccc2)c([N+](=O)[O-])c1 | 4.64% | 12.63% | -4.87% | 9.32% | 7.16% | -1% |
| CC(=O)OCCn1c([N+](=O)[O-])cnc1/C=[N+](\[O-])C1CCCCC1 | 22.69% | 11.41% | 8.05% | 25.14% | 4.46% | -10.83% |
| N#CC1C=Cc2c(ccc3ccccc23)N1C(=O)c1ccccc1 (stereo not drawn) | 29.76% | -9.2% | 7.35% | 24.48% | 11.9% | 2.44% |
| Cn1ncc2c(Nc3ccccc3Cl)nc(Cl)nc21 | 11.91% | 12.64% | 1.79% | 7.78% | 7.2% | -6.78% |
| O=C(C=C=Nc1ccccc1)C(=O)N=C=Cc1ccccc1 | 7.34% | 5.35% | 5.03% | 25.39% | 6.53% | 5.95% |
| Cc1ccc(-n2nnnc2-c2cccnc2)cc1 | 21.74% | -2.15% | 12.35% | 4.8% | -0.65% | -9.13% |
| Nc1ccc(NC(=O)Nc2ccc(N)cc2)cc1 | -0.09% | -11.79% | 5.61% | 0.94% | -2.34% | -9.22% |
| NS(=O)(=O)c1cc2c(cc1Cl)NC(CC1CCCC1)NS2(=O)=O (stereo not drawn) [CYCLOPENTHIAZIDE] | 1.39% | 8.9% | -12.38% | 7.07% | 3.92% | 5.84% |
| CCNc1nc(NC(C)C)nc(-c2ccncc2)n1 | 6.99% | -1.34% | 9.95% | 10% | 1.8% | -10.92% |
| Clc1ccccc1-c1nc(-c2ccncc2)no1 [PIFEXOLE] | 2.18% | -11.63% | 7% | 9.18% | 12.7% | -16.63% |
| CCCCSc1[nH]cnc2nncc1-2 | -2.6% | -0.75% | 12.29% | -0.95% | 4.01% | -16.47% |
| Cc1cc(NC(=O)NC(=O)c2ccccc2NC(=O)C(C)N)ccc1Oc1ncc(Br)cn1.Cl (stereo not drawn) | 19.83% | -8.48% | 11.58% | 15.35% | -1.4% | -7.47% |
| CC1(C)CC(Nc2ccc(Nc3ccccc3)cc2)CC(C)(C)N1 | 6.04% | 9.93% | -3.22% | 10.49% | 1.33% | -0.13% |
| c1ccc(NN(Cc2ccncc2)c2ccccc2)cc1 | -5.2% | -18.1% | 6% | 7.57% | 0.97% | -6.08% |
| CCn1c(=O)n(C)c2c(=O)n(C)c(=O)n(C)c21 | -2% | -10.53% | 11.39% | 6.07% | -0.98% | -11.25% |
